For some assays here: Results with a measured potency or affinity are listed apart. The list shows a part of the results. The source made the active and inactive calls.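 How the source made its calls, unless noted: active means primary screen active and over 50% activation in each of two duplicate runs; inactive means the rest.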
Tests used:
[1] = system: TRPC4 beta (transient receptor potential cation channel C4), mouse; assay: TRPC4 cation channel opening, retest – cell-based, Fluo4 calcium, HEK293 TRPC4beta/mu-opioid, duplicates, 10 µM, confirmation (AID 2426;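 active means fluorescence ratio normalized to control raised more than 50% in primary screen plus both repeat runs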;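 on activation: percent rise of integrated ratio over buffer wells lacking compound which define 0%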); conditions: Fluo4 calcium fluorescence, at 10 µM; stronger effect = higher value
[2] = system: transient receptor potential cation channel C4 beta (TRPC4), mouse; assay: TRPC4 cation channel opening, second retest – cell-based, second round, Fluo4, HEK293 TRPC4beta/mu-opioid, 1 µM, confirmation (AID 2461); conditions: Fluo4 calcium fluorescence, at 1 µM; stronger effect = higher value;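 on activation: 0% = wells without test compound as baseline of integrated fluorescence ratio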
[3] = system: TRPC4 (transient receptor potential cation channel C4 beta), mouse; assay: potentiation of DAMGO EC20 TRPC4 response – cell-based, second round, Fluo-4, HEK293 TRPC4beta/mu-opioid, 1 µM, confirmation (AID 2554;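 active means primary screen hit whose fluorescence ratio, in both repeats, exceeds the weak agonist control mean by 3 SD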); conditions: DAMGO EC20, Fluo-4 calcium flux, at 1 µM; stronger effect = higher value
[4] = system: TRPC4 beta (transient receptor potential cation channel C4), mouse; assay: potentiation of DAMGO EC20 TRPC4 response – cell-based, Fluo-4, HEK293 TRPC4beta/mu-opioid, confirmation (AID 2555;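 active means primary screen hit whose calcium fluorescence ratio, in both repeats, exceeds the weak agonist control mean by 3 SD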); conditions: DAMGO EC20, Fluo-4 calcium flux, at 10 µM; stronger effect = higher value
[5] = target: Short transient receptor potential channel 4 (Mus musculus) (UniProt Q9QUQ5); assay: blockers of DAMGO-evoked TRPC4 calcium flux – cell-based, Fluo4, HEK293 TRPC4beta/mu-opioid, confirmation (AID 2636;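 active means calcium signal cut by more than 3 SD below the full-agonist control yet still positive, in both repeats and the earlier primary screen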); conditions: at 10 µM; stronger effect = higher value
Sequence of Short transient receptor potential channel 4 (Mus musculus) (Q9QUQ5 whole entry, looked up): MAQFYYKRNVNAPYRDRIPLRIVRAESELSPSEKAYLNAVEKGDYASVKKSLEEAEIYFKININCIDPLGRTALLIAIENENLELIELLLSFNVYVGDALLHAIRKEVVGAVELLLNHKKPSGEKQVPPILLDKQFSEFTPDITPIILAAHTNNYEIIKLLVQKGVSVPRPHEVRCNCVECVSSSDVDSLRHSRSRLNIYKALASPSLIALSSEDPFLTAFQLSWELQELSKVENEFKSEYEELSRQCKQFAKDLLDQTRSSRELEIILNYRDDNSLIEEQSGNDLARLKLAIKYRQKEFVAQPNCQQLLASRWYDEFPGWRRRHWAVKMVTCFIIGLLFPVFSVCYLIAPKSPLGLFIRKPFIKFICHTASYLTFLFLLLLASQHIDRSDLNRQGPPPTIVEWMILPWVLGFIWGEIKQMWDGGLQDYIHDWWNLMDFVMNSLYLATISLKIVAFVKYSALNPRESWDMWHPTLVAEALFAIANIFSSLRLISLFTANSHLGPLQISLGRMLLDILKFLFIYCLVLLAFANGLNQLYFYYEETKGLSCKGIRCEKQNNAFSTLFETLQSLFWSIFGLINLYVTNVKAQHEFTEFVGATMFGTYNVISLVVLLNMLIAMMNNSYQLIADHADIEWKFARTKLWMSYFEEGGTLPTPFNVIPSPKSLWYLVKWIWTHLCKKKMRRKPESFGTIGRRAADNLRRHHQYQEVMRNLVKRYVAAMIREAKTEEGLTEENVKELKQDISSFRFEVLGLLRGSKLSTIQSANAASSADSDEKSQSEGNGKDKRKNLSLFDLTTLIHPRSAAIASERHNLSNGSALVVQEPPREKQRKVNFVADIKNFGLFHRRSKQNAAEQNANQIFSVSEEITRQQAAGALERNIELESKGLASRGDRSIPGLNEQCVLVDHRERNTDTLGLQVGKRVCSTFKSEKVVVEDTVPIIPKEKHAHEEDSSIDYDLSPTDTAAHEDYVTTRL

[6] = target: Short transient receptor potential channel 4 (Mus musculus) (UniProt Q9QUQ5); assay: blockers of DAMGO-evoked TRPC4 calcium flux – cell-based, second round, Fluo4, HEK293 TRPC4beta/mu-opioid, 1 µM, confirmation (AID 2637;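 active means calcium signal ratio cut to more than 3 SD under the fully stimulated control mean yet still positive, in both repeats and the primary screen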;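 on inhibition: percent of integrated ratio relative to wells lacking test compound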); conditions: at 1 µM; stronger effect = higher value
[7] = target: Short transient receptor potential channel 4 (Mus musculus) (UniProt Q9QUQ5); assay: potentiation of DAMGO-evoked TRPC4 calcium signal – cell-based, HEK293 TRPC4/mu-opioid, Fluo-4 calcium, EC20 DAMGO, dose response (AID 434941;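 active means earlier screen potentiator hit that boosts the TRPC4 ion channel at some dose, with a dose response; inactive means no potentiation, no dose response, or not a prior hit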;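 further: calcium entry triggered by an EC20 dose of DAMGO at the co-expressed mu-opioid receptor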)
[8] = target: Short transient receptor potential channel 6 (Mus musculus) (UniProt Q61143); assay: TRPC6 blockade by TRPC4 inhibitor hits – cell-based, HEK293, membrane potential dye, duplicate, selectivity assay for TRPC4 inhibitor project, confirmation (AID 434948;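 active means active in primary screen and both duplicates, each dropping signal beyond three positive-control SD with fluorescence still positive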); conditions: HEK293 TRPC6, membrane potential dye fluorescence, at 10 µM, stimulated with maximal-effect acetylcholine; stronger effect = higher value
Sequence of Short transient receptor potential channel 6 (Mus musculus) (Q61143 whole entry, looked up): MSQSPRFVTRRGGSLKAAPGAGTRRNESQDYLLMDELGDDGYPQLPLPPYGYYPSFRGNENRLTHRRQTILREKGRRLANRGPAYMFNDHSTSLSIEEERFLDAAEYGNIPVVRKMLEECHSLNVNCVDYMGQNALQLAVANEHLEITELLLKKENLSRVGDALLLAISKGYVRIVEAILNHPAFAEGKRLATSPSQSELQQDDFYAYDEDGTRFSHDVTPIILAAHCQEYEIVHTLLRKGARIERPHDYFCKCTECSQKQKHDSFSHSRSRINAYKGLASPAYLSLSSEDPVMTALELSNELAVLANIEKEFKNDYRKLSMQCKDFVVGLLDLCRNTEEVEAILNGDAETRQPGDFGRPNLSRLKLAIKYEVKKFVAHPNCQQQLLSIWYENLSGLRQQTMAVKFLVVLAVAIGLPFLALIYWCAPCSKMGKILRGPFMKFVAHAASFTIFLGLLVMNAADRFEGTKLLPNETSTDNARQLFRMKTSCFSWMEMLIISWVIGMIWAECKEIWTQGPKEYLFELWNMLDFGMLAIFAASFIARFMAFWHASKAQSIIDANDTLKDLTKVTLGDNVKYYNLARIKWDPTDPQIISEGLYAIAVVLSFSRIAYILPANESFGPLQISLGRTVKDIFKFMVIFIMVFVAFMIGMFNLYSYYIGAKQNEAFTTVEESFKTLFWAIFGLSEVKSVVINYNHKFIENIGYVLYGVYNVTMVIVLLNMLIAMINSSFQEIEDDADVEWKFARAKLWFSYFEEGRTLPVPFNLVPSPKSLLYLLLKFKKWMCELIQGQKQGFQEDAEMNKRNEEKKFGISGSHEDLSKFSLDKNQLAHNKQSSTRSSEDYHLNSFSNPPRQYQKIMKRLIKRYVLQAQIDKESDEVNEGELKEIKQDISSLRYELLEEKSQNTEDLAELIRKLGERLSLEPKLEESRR

[9] = target: Short transient receptor potential channel 6 (Mus musculus) (UniProt Q61143); assay: TRPC6 opening by TRPC4 activator hits – cell-based, HEK293, membrane potential dye, duplicate, selectivity assay for TRPC4 activator project, confirmation (AID 434950;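 active means membrane potential signal rise above negative control mean plus 3 SD in both duplicates, also active in the earlier TRPC4 screen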;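 on activation: 0% = buffer only wells and 100% = acetylcholine maximal-effect wells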); conditions: HEK293 TRPC6, membrane potential fluorescence, at 10 µM; activation: stronger effect = higher value; outcome: activation
[10] = target: Short transient receptor potential channel 6 (Mus musculus) (UniProt Q61143); assay: positive modulators of mouse TRPC6 channel – HEK293 cells, membrane potential dye, duplicate, selectivity assay for TRPC4 potentiator project, confirmation (AID 434952;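 active means compound raising the membrane signal above positive-control mean plus 3 SD in both repeats, and a primary screen hit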); conditions: HEK293 TRPC6, membrane potential dye fluorescence, at 10 µM, maximal acetylcholine added after compound; stronger effect = higher value
[11] = target: Short transient receptor potential channel 4 (Mus musculus) (UniProt Q9QUQ5); assay: calcium flux activators in TRPC4/5HT1a cells, counter-screen for TRPC4 activator project, cell-based, second counter screen, HEK293 TRPC4/5HT1a, Fluo-4 (AID 434977;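 active means calcium signal rise above buffer-control mean plus 5 SD in both duplicates, and also a hit in the primary screen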;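 on activation: plate controls were assay buffer for no effect and maximal serotonin response for full effect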); conditions: Fluo-4 calcium flux, at 10 µM; stronger effect = higher value
[12] = serotonin-gated TRPC4 signal block – cell-based, second counter screen, HEK293 TRPC4/5HT1a, Fluo-4, counter-screen for TRPC4 inhibitor project, confirmation (AID 434978;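 active means primary screen active whose calcium signal fell more than 3 SD beyond the full-serotonin control mean in both duplicate plates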;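 on outcome: serotonin given first at submaximal then at maximal dose after compound preincubation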); conditions: Fluo-4 calcium flux, at 10 µM, serotonin added to trigger calcium flux; stronger effect = higher value
[13] = system: TRPC4 (mouse), co-expressed with 5HT1a in HEK293; assay: enhancement of serotonin-evoked TRPC4 response – cell-based, second counter screen, HEK293 TRPC4/5HT1a, Fluo-4, counter-screen for TRPC4 potentiator project, confirmation (AID 434979;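 active means signal rise over 3 SD above mean of control wells given weak agonist, in both repeats and first screen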); conditions: Fluo-4 calcium flux, at 10 µM, serotonin added at its EC20 dose; stronger effect = higher value
[14] = nonspecific calcium rise without TRPC4 – cell-based, HEK293 mu-opioid receptor line, counter-screen for TRPC4 activator project, confirmation (AID 449723;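 active means hit in primary screen, with calcium signal over 5 SD above buffer well mean in both duplicates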;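 further: counter screen cells carry the mu-opioid receptor alone and lack TRPC4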); conditions: HEK293 mu-opioid cells, Fluo-4 calcium fluorescence, at 10 µM; stronger effect = higher value
[15] = nonspecific potentiation of DAMGO calcium response – cell-based, HEK293 mu-opioid receptor line, counter-screen for TRPC4 allosteric potentiator project, confirmation (AID 449724;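 active means calcium signal rise more than 3 SD above the low-dose agonist control mean, in both duplicate plates and the primary screen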); conditions: HEK293 mu-opioid receptor cells, Fluo-4 calcium flux, at 10 µM, compound added before EC20 DAMGO stimulus; stronger effect = higher value
[16] = target: Short transient receptor potential channel 4 (Mus musculus) (UniProt Q9QUQ5); assay: block of DAMGO-driven TRPC4 calcium entry – cell-based, HEK293 TRPC4/mu-opioid, Fluo-4 calcium, dose response (AID 434942;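 active means primary screen inhibitor hit that blocks the TRPC4 channel at some tested dose, yielding a dose curve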)
[17] = target: Short transient receptor potential channel 4 (Mus musculus) (UniProt Q9QUQ5); assay: DAMGO-gated TRPC4 membrane potential modulation – cell-based, second specificity screen, HEK293 TRPC4/mu-opioid, selectivity assay for TRPC6 inhibitor project, confirmation (AID 2776;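 active means compounds whose fluorescence signal differed from control wells by over 3 SD, either direction, in both duplicate plates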); conditions: HEK293 TRPC4/MOR, membrane potential dye fluorescence, at 10 µM, channel activated by saturating DAMGO dose; stronger effect = higher value
[18] = system: transient receptor potential cation channel C4 (TRPC4), mouse; assay: membrane potential change in TRPC4 cells – cell-based, HEK293 TRPC4/mu-opioid, membrane potential dye, selectivity assay for TRPC6 inhibitor project, confirmation (AID 2777;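 active means rise or fall in signal beyond 3 SD of buffer-only wells in both replicate plates, either sign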;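 further: integrated kinetic ratio of fluorescence range over baseline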); conditions: membrane potential fluorescence, at 10 µM
[19] = parental HEK293 depolarization signal interference – cell-based, second counter screen, counter-screen for TRPC6 inhibitor project, confirmation (AID 2779;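 active means membrane potential signal moving either way by over 3 SD of the maximum-effect control, in both duplicate plates, meaning non-specific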); conditions: parental HEK293 membrane potential dye fluorescence; at 10 µM; maximal acetylcholine challenge after compound addition
[20] = nonspecific voltage dye signal in HEK293 – cell-based, parental HEK293, counter-screen for TRPC6 inhibitor project, confirmation (AID 2780;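 active means membrane potential signal shifting up or down by more than 3 SD of buffer-only wells, on both duplicate plates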;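 on membrane potential signal change: plate controls were buffer EC0 wells for no effect and acetylcholine ECmax wells for full effect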); conditions: parental HEK293 membrane potential dye fluorescence; at 10 µM
[21] = target: Short transient receptor potential channel 6 (Mus musculus) (UniProt Q61143); assay: blockers of TRPC6 cation channel activity – HEK293 cells, membrane potential dye, duplicate, confirmation (AID 488960;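 active means fluorescence ratio falls more than 5 SD below the full-stimulation control mean, in both duplicate runs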;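 on inhibition: integrated fluorescence ratio of peak minus minimum over baseline after agonist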); conditions: ACh-evoked depolarization, at 10 µM; stronger effect = higher value
[22] = target: Short transient receptor potential channel 6 (Mus musculus) (UniProt Q61143); assay: mouse TRPC6 channel activators, confirmation, HEK293 cells, membrane potential dye, duplicate (AID 488961;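 active means ratio signal rise beyond 5 SD above unstimulated control wells' mean, seen in both duplicate runs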); conditions: HEK293-TRPC6 membrane potential dye fluorescence, FDSS, at 10 µM; stronger effect = higher value
[23] = nonspecific flux increase, KCNQ1-free cells – parental CHO cells, counter-screen for KCNQ1 potentiator project (AID 493006;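 active means duplicate-averaged activation above buffer control mean plus 5 SD of those controls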;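 further: fluorescence ratio of max minus min over baseline after K+ and Tl+ depolarization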); conditions: parental CHO-K1 cells, FluxOR thallium flux, at 10 µM; stronger effect = higher value
[24] = target: Potassium voltage-gated channel subfamily KQT member 1 (Homo sapiens) (UniProt P51787); assay: enhancement of KCNQ1 channel thallium flux – FluxOR thallium flux, CHO cells, duplicates, confirmation (AID 493007;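 active means potentiation averaged over duplicate wells exceeding buffer-only control mean by more than 3 SD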;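 further: 0% = buffer-only wells and 100% = R-L3 activator control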); conditions: KCNQ1 cell line, FluxOR thallium flux fluorescence, at 10 µM; stronger effect = higher value, % of reference activator effect, buffer zero
Sequence of Potassium voltage-gated channel subfamily KQT member 1 (Homo sapiens) (P51787 whole entry, looked up): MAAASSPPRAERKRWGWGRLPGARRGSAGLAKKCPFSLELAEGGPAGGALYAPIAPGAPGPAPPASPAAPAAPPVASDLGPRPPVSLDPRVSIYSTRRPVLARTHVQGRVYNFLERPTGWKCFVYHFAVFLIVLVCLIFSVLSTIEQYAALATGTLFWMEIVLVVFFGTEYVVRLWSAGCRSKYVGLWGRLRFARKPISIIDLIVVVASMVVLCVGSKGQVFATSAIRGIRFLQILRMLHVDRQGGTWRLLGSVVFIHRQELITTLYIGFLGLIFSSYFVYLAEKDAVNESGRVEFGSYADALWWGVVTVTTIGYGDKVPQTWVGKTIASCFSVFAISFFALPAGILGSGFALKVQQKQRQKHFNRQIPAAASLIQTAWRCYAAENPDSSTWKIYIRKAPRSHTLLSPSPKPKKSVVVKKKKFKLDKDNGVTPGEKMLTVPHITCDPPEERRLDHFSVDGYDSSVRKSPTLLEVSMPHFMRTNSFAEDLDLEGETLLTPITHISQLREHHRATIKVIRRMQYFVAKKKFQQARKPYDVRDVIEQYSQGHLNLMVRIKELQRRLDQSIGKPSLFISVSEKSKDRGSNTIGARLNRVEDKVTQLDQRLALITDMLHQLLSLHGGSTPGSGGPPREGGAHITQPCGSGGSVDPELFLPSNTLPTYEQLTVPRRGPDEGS

[25] = target: Potassium voltage-gated channel subfamily KQT member 2 (Rattus norvegicus) (UniProt O88943); assay: KCNQ2 thallium flux enhancement – KCNQ2-CHO-K1 cells, selectivity assay for KCNQ1 potentiator project (AID 493009;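 active means mean duplicate potentiation above the buffer control mean plus 5 SD of buffer wells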;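 further: assay conditions were tuned for KCNQ1 rather than KCNQ2 modulators; signal is max minus min fluorescence divided by baseline after thallium stimulus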); conditions: FluxOR thallium flux fluorescence, at 10 µM; stronger effect = higher value, scaled: buffer 0, activator control 100
Sequence of Potassium voltage-gated channel subfamily KQT member 2 (Rattus norvegicus) (O88943 whole entry, looked up): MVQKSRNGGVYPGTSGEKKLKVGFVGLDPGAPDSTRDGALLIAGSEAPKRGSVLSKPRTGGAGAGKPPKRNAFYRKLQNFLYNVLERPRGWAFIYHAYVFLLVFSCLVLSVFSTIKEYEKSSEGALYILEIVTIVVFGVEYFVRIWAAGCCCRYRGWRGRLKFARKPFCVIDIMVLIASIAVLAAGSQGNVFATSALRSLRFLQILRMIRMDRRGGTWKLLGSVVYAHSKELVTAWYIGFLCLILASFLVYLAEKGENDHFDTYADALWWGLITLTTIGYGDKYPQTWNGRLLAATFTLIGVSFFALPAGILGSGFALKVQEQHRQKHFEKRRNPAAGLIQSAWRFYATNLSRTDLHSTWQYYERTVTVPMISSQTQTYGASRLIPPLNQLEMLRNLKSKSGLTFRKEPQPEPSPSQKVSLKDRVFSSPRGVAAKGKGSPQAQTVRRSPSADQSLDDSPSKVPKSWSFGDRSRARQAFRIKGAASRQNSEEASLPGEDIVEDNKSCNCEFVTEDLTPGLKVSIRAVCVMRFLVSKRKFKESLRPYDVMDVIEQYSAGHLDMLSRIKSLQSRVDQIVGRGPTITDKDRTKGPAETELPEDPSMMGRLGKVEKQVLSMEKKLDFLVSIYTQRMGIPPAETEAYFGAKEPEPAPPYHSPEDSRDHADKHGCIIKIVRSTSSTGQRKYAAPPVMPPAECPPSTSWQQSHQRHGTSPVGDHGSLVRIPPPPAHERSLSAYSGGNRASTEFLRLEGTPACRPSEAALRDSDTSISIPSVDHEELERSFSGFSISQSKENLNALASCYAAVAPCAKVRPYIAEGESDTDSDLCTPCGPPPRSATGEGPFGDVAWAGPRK

[26] = target: Potassium voltage-gated channel subfamily KQT member 1 (Homo sapiens) (UniProt P51787); assay: KCNQ1 activators by electrophysiology – IonWorks patch clamp, KCNQ1-CHO cells, orthogonal assay for KCNQ1 potentiator project, confirmation (AID 493184;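 active means current rise at least 3 SD above the untreated control mean in each of two repeat wells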); conditions: automated patch clamp current, at 10 µM; stronger effect = higher value

COc1ccc(C(CNC(=O)Cc2ccc3ccccc3c2)N(C)C)cc1 (stereo not given)
inactive: outcome [3] | outcome [4] | outcome [5] | outcome [7] | outcome [8] | outcome [10] | outcome [11] | outcome [12] | outcome [13] | outcome [14] | outcome [15]
active: activation [1] 171% | activation [2] 88% | inhibition [6] 98% | activation [9] 55.5%

CN(C)C1(CNC(=O)CC(NC(=O)c2ccccc2Cl)c2ccccc2)CCCCC1 (stereo not given)
inactive: outcome [1] | outcome [2] | outcome [3] | outcome [4] | outcome [7] | outcome [8] | outcome [10] | outcome [11] | outcome [12] | outcome [13] | outcome [14] | outcome [15]
active: inhibition [5] 88% | inhibition [6] 78% | activation [9] 44.5%

CC(NCc1cc(Br)ccc1OCC(=O)NCc1ccccc1)c1ccccc1 (stereo not given)
inactive: outcome [1] | outcome [2] | outcome [3] | outcome [4] | outcome [6] | outcome [7] | outcome [8] | outcome [10] | outcome [11] | outcome [13] | outcome [14] | outcome [15]
active: inhibition [5] 100% | activation [9] 55% | inhibition [12] 35.1%

COc1ccc(/C=C/C(=O)Nc2ccccc2C(=O)NCC(c2ccc(OC)cc2)N(C)C)cc1 (stereo not given)
active: inhibition [5] 101% | inhibition [6] 81%
inactive: outcome [1] | outcome [2] | outcome [3] | outcome [4] | outcome [7] | outcome [8] | outcome [9] | outcome [10] | outcome [11] | outcome [12] | outcome [13] | outcome [14] | outcome [15]

Cc1ccc2c(nc3s/c(=C\c4ccc(-c5ccccc5C(=O)O)o4)c(=O)n32)c1C
active: activation [1] 232% | activation [9] 805% | activation [11] 182% | inhibition [12] 28.9% | activation [14] 203%
inactive: outcome [2] | outcome [3] | outcome [4] | outcome [5] | outcome [6] | outcome [7] | outcome [8] | outcome [10] | outcome [13] | outcome [15]

Cc1ccc(C2(O)CN(c3ccccc3)C3=[N+]2CCS3)cc1 (stereo not given)
inactive: outcome [1] | outcome [2] | outcome [3] | outcome [4] | outcome [7] | outcome [8] | outcome [10] | outcome [11] | outcome [12] | outcome [13] | outcome [14] | outcome [15]
active: inhibition [5] 97% | inhibition [6] 79% | activation [9] 48%

CCOC(=O)C1(CC2CC2)CCN(Cc2ccc3cccc(F)c3n2)CC1
active: activation [1] 129% | inhibition [5] 89% | activation [9] 50.5% | activation [11] 19.5% | inhibition [12] 30.9%
inactive: outcome [2] | outcome [3] | outcome [4] | outcome [6] | outcome [7] | outcome [8] | outcome [10] | outcome [13] | outcome [14] | outcome [15]

CCNC(=S)N1CCC(C(O)(c2ccccc2)c2ccccc2)CC1
inactive: outcome [2] | outcome [3] | outcome [4] | outcome [6] | outcome [7] | outcome [8] | outcome [10] | outcome [11] | outcome [12] | outcome [13] | outcome [14] | outcome [15]
active: activation [1] 117% | inhibition [5] 96% | activation [9] 41.5%

CN(C)C(CNC(=O)Cc1cccc(C(F)(F)F)c1)c1ccccc1 (stereo not given)
inactive: outcome [3] | outcome [4] | outcome [5] | outcome [6] | outcome [7] | outcome [8] | outcome [10] | outcome [11] | outcome [12] | outcome [13] | outcome [14] | outcome [15]
active: activation [1] 129% | activation [2] 142% | activation [9] 31%

O=C(C[n+]1cc2ccccc2c2ccccc21)c1ccccc1
active: activation [1] 212% | inhibition [5] 94% | inhibition [8] 29.5% | activation [11] 27.6% | inhibition [12] 33.5%
inactive: outcome [2] | outcome [3] | outcome [4] | outcome [6] | outcome [7] | outcome [9] | outcome [10] | outcome [13] | outcome [14] | outcome [15]

CC1Cc2ccccc2N1C(=O)CSc1nc2c(c(=O)n(C)c(=O)n2C)n1Cc1ccccc1 (stereo not given)
inactive: outcome [2] | outcome [4] | outcome [6] | outcome [8] | outcome [10] | outcome [14] | outcome [15]
active: activation [1] 320% | potentiation [3] 65% | inhibition [5] 83% | activation [9] 37.5% | activation [11] 85.8% | inhibition [12] 11.2% | potentiation [13] 18.8%

Cc1cc(OCCNCCO)cc(C)c1Cl
active: activation [1] 122% | activation [2] 65% | potentiation [3] 20% | potentiation [4] 19% | activation [9] 37% | activation [11] 35.3% | potentiation [13] 24.3%
inactive: outcome [5] | outcome [6] | outcome [16] | outcome [8] | outcome [10] | outcome [12] | outcome [14] | outcome [15]

COc1ccccc1OCCNCC(O)COc1cccc2[nH]c3ccccc3c12 (stereo not given)
inactive: outcome [18] | outcome [19] | outcome [20] | outcome [22]
active: inhibition [17] 28% | inhibition [21] 61.1%

CC(C)(C)NCc1cc(Br)ccc1OC1CCCC1
active: inhibition [17] 36% | activity change, negative = inhibition [18] 74.6% | signal change vs control [19] 5% | membrane potential signal change [20] 38.4% | inhibition [21] 123%

Cn1c(=O)n(C)c2cc(C(=O)Nc3ccc4c(c3)OCO4)ccc21
active: activity change, negative = inhibition [18] -23.4% | membrane potential signal change [20] -371%
inactive: outcome [17] | outcome [19] | outcome [21] | outcome [22]

CC(C)(C)c1ccc(C(=O)NC(=S)NNC(=O)COc2ccccc2)cc1
inactive: outcome [1] | outcome [2] | outcome [3] | outcome [4] | outcome [6] | outcome [7] | outcome [8] | outcome [9] | outcome [10] | outcome [13] | outcome [14] | outcome [15] | outcome [26]
active: inhibition [5] 78% | activation [11] 16.6% | inhibition [12] 27.8% | activation [23] 186% | potentiation [24] 59.5% | potentiation [25] 208%

From PubChem BioAssay
